Screening results (PubChem BioAssay)
Hits are enriched below; roughly 7.6% of the tested compounds scored in any of these assays.
ELG1 repair inh: ELG1-dependent DNA repair inhibition; HEK293T ELG1-luciferase reporter, luminescence, 16 h; DNA damage induced by 5-fluorouridine; Potency, µM (top dose mostly 46.1 µM), actives largely listed as inhibitors; 330,000 compounds, 2.3% hits; AID 504467; also: nearly all actives have a fitted effect of over 55% in size
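Quantitative HTS, concentration-response format. 2,000 cells/well co-treated with 5-fluorouridine and compound, 16 hr in 5% CO2 at 37 °C; ONE-Glo luminescence read after 30 min.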
Giardia killer: kills Giardia lamblia | Giardia lamblia trophozoite viability | activity change, % at 7.66 µM, hits read low | 340,000 compounds, 0.15% hits; in the data active = activity change below about -80%; inconclusive = between about -30% and that limit;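 also: parasites exposed to compound for two days anaerobically before the ATP read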
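Trophozoites 100 cells/well + cpd; 48 hrs, 37 deg C, anaerobic. ATPLite 1-Step added, 15-30 min RT, luminescence read (ATP-based viability).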
p53 reactivator: re-activators of mutant p53; H1299 p53-A138V BP100-luciferase reporter, luminescence, 24 h; Potency, µM (highest dose often 92.2 µM), usual class: activators; 320,000 compounds, 0.063% hits; AID 504706; also: nearly all actives have a fitted effect of over 45% in size
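H1299 (p53-null), stable ts p53-A138V + BP100-Luc; 1000 cells/well, Opti-MEM/10% FBS; cpd 4 pt, 1:5; 24 h, 37 deg C, 5% CO2; detection reagent 10 min RT; luminescence.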
BRCA1 expr act: increases BRCA1 expression | MCF7-BRCA1-FFLuc reporter, luminescence, 48 h; response scale: scaled: vehicle 0%, 10 µM genistein 100% | Potency, µM (titrated, usually from 46.1 µM), hits mostly activators | 380,000 compounds, 1.1% hits | AID 624202; also: nearly all actives have a fitted effect of over 80% in size
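MCF7 cells carrying a BRCA1-firefly luciferase reporter (2000 cells/well, phenol-red free MEM) were attached for 2 h at 37 °C, then given compounds for 48 h. Luminescence was read 15 min after luciferase reagent; activity normalized to genistein (10 microM) and DMSO.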
Gal4-VP16 FLuc: Gal4-VP16 reporter inhibition counter-screen | Drosophila S2 Gal4-VP16 UAS-luciferase, luminescence, 20 h | Potency, µM (top dose mostly 53.6 µM), actives largely listed as inhibitors | 310,000 compounds, 3.5% hits;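 also: Gal4-VP16 expression switched on by copper sulfate through the metallothionein promoter; nearly all actives have a fitted effect of over 50% in size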
RORgamma inh: blocks mouse ROR gamma transcriptional activity. P51450. Drosophila S2 Gal4-RORgamma UAS-luciferase reporter, 20 h. Potency, µM (doses to about 53.6 µM), most hits filed as inhibitors. 310,000 compounds, 5.4% hits; also: nearly all actives have a fitted effect of over 60% in size
Target sequence (P51450 whole entry, looked up, the tested form may be a part): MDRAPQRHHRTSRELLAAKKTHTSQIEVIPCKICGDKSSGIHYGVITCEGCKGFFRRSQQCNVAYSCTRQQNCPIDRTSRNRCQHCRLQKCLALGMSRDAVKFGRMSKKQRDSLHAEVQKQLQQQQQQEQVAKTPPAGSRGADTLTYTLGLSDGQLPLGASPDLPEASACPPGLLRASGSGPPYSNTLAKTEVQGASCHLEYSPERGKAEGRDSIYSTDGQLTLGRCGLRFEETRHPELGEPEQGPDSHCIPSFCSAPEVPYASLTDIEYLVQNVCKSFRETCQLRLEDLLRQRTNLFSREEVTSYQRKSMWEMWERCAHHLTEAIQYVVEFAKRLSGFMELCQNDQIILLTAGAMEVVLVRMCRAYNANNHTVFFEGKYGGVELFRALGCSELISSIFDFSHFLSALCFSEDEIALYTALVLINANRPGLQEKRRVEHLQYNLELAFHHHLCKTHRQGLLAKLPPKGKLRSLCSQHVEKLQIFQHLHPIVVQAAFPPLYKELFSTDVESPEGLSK
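In this cell-based reporter format, copper sulfate (700 uM final) drives Gal4–ROR gamma fusion expression from a metallothionein promoter in Drosophila Schneider cells; compounds preincubated 1 hr, reporter read after 20 hr at ambient temperature.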
Hits are given with their value; 0 = inactive; ? = inconclusive; - = no result given; [ ] = dose if it differs, or a comment. Unless noted, calls follow the shape of the dose curve; as a rule, active = well fitted curve in the direction sought with a large enough effect; inconclusive = small, poorly fitted or top-dose-only effect, or another doubt; inactive = no such curve, though single readings can be large; an effect the other way counts as inactive or inconclusive.

SMILES	ELG1 repair inh	Giardia killer	p53 reactivator	BRCA1 expr act	Gal4-VP16 FLuc	RORgamma inh
COc1cc2c(cc1NC(=O)COC(=O)C1CC(=O)N(Cc3ccco3)C1)oc1ccccc12 (configuration not stated)	?	0	0	0	7.9µM	8.9µM
O=C(C1CCCCC1)N1CCN(c2nc(-c3ccc(F)cc3)cs2)CC1	20.6µM	0	0	0	0	0
O=C(Nc1nccs1)c1ccc(-c2ccc(Cl)cc2Cl)o1	?	0	?	0	5.01µM	3.55µM
CCOC(=O)N1CCC(N2Cc3cccc(C(=O)NCc4ccccn4)c3C2=O)CC1	0	0	0	0	0	0
CN1C(=O)C2(C(C#N)=C(N)N(c3cc(Cl)cc(Cl)c3)C3=C2C(=O)CCC3)c2ccccc21 (configuration not stated)	10µM	0	0	0	0	0
COc1ccc(S(=O)(=O)N(C)CC(=O)Nc2ccc3c(c2)OCCO3)cc1	0	0	0	0	-	-
CCc1ccc(OCC(=O)Nc2ccncc2)c(Br)c1	?	0	0	0	?	0
O=C(NCc1ccccc1)C(=O)Nc1nc(C23CC4CC(CC(C4)C2)C3)cs1	?	0	0	0	7.08µM	7.94µM
COC(=O)c1ccccc1Sc1ncnc2onc(C)c12	0	0	0	0	?	11µM
O=C(NNC(=S)NC(=O)c1sc2ccccc2c1Cl)c1ccc(Cl)cc1	?	0	0	0	13µM	5µM
COc1ccc(Cl)cc1NC(=S)NC(=O)c1ccc2c(c1)OCO2	-	0	-	0	-	-
Cc1ccccc1C(=O)NC(=S)NC1CCSC1=O (configuration not stated)	0	0	0	0	0	11µM
O=C(Nc1nnc(CCc2ccccc2)s1)c1ccco1	?	0	?	0	0	0
Cc1ccc(/C=C/C(=O)OCC(=O)c2ccc3c(c2)NC(=O)CO3)o1	11.6µM	0	0	0	-	-
Cc1nn(CCOc2ccccc2)c(=O)n1-c1ccc(F)cc1	?	0	0	13µM	0	0
CCOC(=O)Cc1csc(NC(=S)NC(=O)c2ccccc2Br)n1	?	0	0	0	4µM	5.6µM
O=C(C1CCCCC1)N1C[C@H](n2cc(-c3ccc(F)cc3)nn2)[C@@H](O)C[C@@H]1c1ccccc1	-	-	-	0	-	-
COc1cc(-c2c(-c3ccsc3)sc3ccccc23)cc(OC)c1OC	0	0	0	0	-	-
Cc1ccc([N+](=O)[O-])cc1S(=O)(=O)Nc1cccc(S(=O)(=O)Nc2ccccc2C(=O)O)c1	0	0	0	0	-	-
C=CC[C@@H](CC(=O)N(CCO)Cc1ccccc1)C(=O)N[C@@H](COC(=O)[C@@H](CC=C)CC(=O)OC(C)(C)C)Cc1c[nH]c2ccccc12	?	0	0	0	-	-
CCN(CC)C(=S)Nc1ccc(Cl)c(Cl)c1	0	0	0	0	?	18µM
CNC(=O)c1ccc2nc(-c3ccccc3)c(-c3ccccc3)nc2c1	-	0	-	0	-	-
CC(C)(C)NC(=S)NCc1ccc2c(c1)OCO2	0	0	0	0	?	11µM
CCOc1cc(NC(=S)NCC2CCCO2)c(OCC)cc1NC(=O)c1ccc(C)cc1 (configuration not stated)	0	0	0	0	4µM	3.2µM
CC1CCCCN1CCn1c(=S)[nH]c2cc3c(cc2c1=O)OCO3 (configuration not stated)	0	0	0	0	?	11µM
SMILES	ELG1 repair inh	Giardia killer	p53 reactivator	BRCA1 expr act	Gal4-VP16 FLuc	RORgamma inh
COc1cc(-c2nnc(CSc3nnc(Nc4ccc(C(C)C)cc4)s3)o2)cc(OC)c1OC	6.5µM	0	0	0	0	0
CCOCCc1c(O)nc(SCC)[nH]c1=O	0	0	0	0	0	0
CC1=CC(C)C2(CO)COC(c3cccnc3)C1C2C (configuration not stated)	0	0	0	0	0	0
Cn1ncc(Br)c1NC(=O)CSc1ccc(Cl)cc1	7.3µM	0	0	0	0	0
CC(=O)CSc1ncnc2nc[nH]c12	0	0	0	0	0	0
COCCOC(=O)c1c(C)nc(SCC(=O)Nc2ccc(OC)cc2)c(C#N)c1-c1ccco1	23µM	0	0	0	0	0
O=c1c2cnn(-c3ccccc3)c2nc(-c2cccs2)n1-c1cccc(Cl)c1	15µM	0	0	0	0	0
COC(=O)c1sccc1NC(=O)CSCCc1ccccn1	0	0	0	0	0	0
COC(=O)C(CCSC)NC(=O)CNS(=O)(=O)c1ccc(Cl)cc1 (configuration not stated)	?	0	0	0	0	0
Cc1ccc2c(c1)oc(=O)n2CC(=O)c1ccccc1	0	0	0	0	0	0
CCOC(=O)C1CCN(c2ccc(-c3cccs3)nn2)CC1	?	0	0	0	0	0
Cc1ccccc1N1CCN(S(=O)(=O)c2cccs2)CC1	0	0	0	0	0	0
Nc1nc(-c2ccc(Oc3ccccc3)cc2)cs1	?	0	0	11µM	0	0
Cc1onc(-c2c(F)cccc2Cl)c1C(=O)NC(=S)NC1CCSC1=O (configuration not stated)	0	0	0	0	7.1µM	7.1µM
CC(=O)N1CCc2cc(S(=O)(=O)NCC(=O)NCc3ccc(Cl)cc3)ccc21	0	0	0	0	0	0
O=C(CN1C(=O)NC2(CCCC2)C1=O)OCc1cc(=O)n2cc(Br)ccc2n1	0	0	0	0	0	3.16µM
CCOc1cc(/C=N/Nc2nc3ccccc3[nH]2)cc(Br)c1OCC(=O)N(C)C	23µM	0	0	0	0	?
CCOc1ccccc1-c1c2cc(O)c(=O)cc-2oc2cc(O)c(O)cc12	0	0	0	0	18µM	?
CC(=O)c1ccc(N2CCN(C(=O)CN(C)S(=O)(=O)c3cnc[nH]3)CC2)cc1	0	0	0	0	0	0
COc1ccc(C)cc1N(C(=O)c1snc(C(N)=O)c1N)C(C(=O)NC1CCCCC1)c1ccc(C)o1 (configuration not stated)	0	0	0	0	0	0
COc1ccc(-n2nnnc2Sc2ccc(S(=O)(=O)N3CCOCC3)cn2)cc1	0	0	0	0	0	?
O=[N+]([O-])c1cccc(/C([O-])=C(/C(=S)Nc2cccc3ccccc23)[n+]2ccccc2)c1	0	0	0	0	?	10µM
CCOc1ccc(NC(=O)C2CCCCN2S(=O)(=O)c2ccccc2)cc1 (configuration not stated)	0	0	0	0	0	0
NC(=O)N/N=C/c1ccccc1OC(=O)c1ccccc1Br	0	0	0	0	0[10 µM]	0
Cc1ccc(S(=O)(=O)Nc2cccc(S(=O)(=O)N3CCCC3)c2)cc1C	0	0	0	0	-	-
CC1CCc2c(sc3[nH]c(=S)n(C)c(=O)c23)C1 (configuration not stated)	?	0	0	0	0.89µM	0.56µM
